Results published in the supplement of paper PMC8728848.
About 410 targets per protein were measured; listed, in parts, are those with the strongest signals and a random draw of the rest.

Columns and labels:
Experiment in all cases: glycan array binding signal (z-score within array); higher = stronger binding
Details in all cases: glycan notation: IUPAC condensed, linker removed
[1] = target: GalNAc(a1-3)GalNAc(a1-3)Gal(a1-4)Gal(b1-4)GlcNAc
Procedure, shortened: (§1)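 The Consortium for Functional Glycomics database supplied 3228 glycan arrays, of which those lacking an available protein sequence were dropped. The binding signal, a within-array Z-score, was averaged across arrays of the same protein sequence and across linkers. Negative scores can be read as non-binding.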

GalNAc3S(b1-4)GlcNAc = target: GalNAc3S(b1-4)GlcNAc
Procedure, shortened: as §1

GalNAc4S6S(b1-4)GlcNAc = target: GalNAc4S6S(b1-4)GlcNAc
Procedure, shortened: as §1

[2] = target: GlcNAc(b1-2)[GlcNAc(b1-6)]Man(a1-6)[GlcNAc(b1-2)Man(a1-3)]Man(b1-4)GlcNAc(b1-4)[Fuc(a1-6)]GlcNAc
Procedure, shortened: as §1

[3] = target: GlcNAc(b1-3)Gal(b1-3)GalNAc
Procedure, shortened: as §1

[4] = target: GlcNAc(b1-3)Gal(b1-4)GlcNAc(b1-2)Man(a1-3)[GlcNAc(b1-3)Gal(b1-4)GlcNAc(b1-2)Man(a1-6)]Man(b1-4)GlcNAc(b1-4)GlcNAc
Procedure, shortened: as §1

[5] = target: GlcNAc(b1-3)Gal(b1-4)GlcNAc(b1-3)Gal(b1-4)GlcNAc(b1-2)Man(a1-3)[GlcNAc(b1-3)Gal(b1-4)GlcNAc(b1-3)Gal(b1-4)GlcNAc(b1-2)Man(a1-6)]Man(b1-4)GlcNAc(b1-4)GlcNAc
Procedure, shortened: as §1

[6] = target: GlcNAc(b1-3)Gal(b1-4)GlcNAc(b1-3)Gal(b1-4)GlcNAc(b1-2)[GlcNAc(b1-3)Gal(b1-4)GlcNAc(b1-3)Gal(b1-4)GlcNAc(b1-6)]Man(a1-6)[GlcNAc(b1-3)Gal(b1-4)GlcNAc(b1-3)Gal(b1-4)GlcNAc(b1-2)Man(a1-3)]Man(b1-4)GlcNAc(b1-4)[Fuc(a1-6)]GlcNAc
Procedure, shortened: as §1

[7] = target: GlcNAc(b1-4)GlcNAc(b1-4)GlcNAc
Procedure, shortened: as §1

[8] = target: GlcNAc6S(b1-3)Gal(b1-4)GlcNAc
Procedure, shortened: as §1

[9] = target: Man(a1-2)Man(a1-3)[Man(a1-6)]Man(a1-6)[Man(a1-2)Man(a1-3)]Man(b1-4)GlcNAc(b1-4)GlcNAc
Procedure, shortened: as §1

[10] = target: Man(a1-2)Man(a1-6)[Man(a1-3)]Man(a1-6)[Man(a1-2)Man(a1-2)Man(a1-3)]Man(b1-4)GlcNAc(b1-4)GlcNAc
Procedure, shortened: as §1

[11] = target: Neu5Ac(a2-3)Gal(b1-3)[GlcNAc(b1-6)]GalNAc
Procedure, shortened: as §1

[12] = target: Neu5Ac(a2-3)Gal(b1-4)GlcNAc(b1-2)Man
Procedure, shortened: as §1

[13] = target: Neu5Ac(a2-3)Gal(b1-4)GlcNAc(b1-2)[Neu5Ac(a2-3)Gal(b1-4)GlcNAc(b1-6)]Man(a1-6)[Neu5Ac(a2-3)Gal(b1-4)GlcNAc(b1-2)Man(a1-3)]Man(b1-4)GlcNAc(b1-4)GlcNAc
Procedure, shortened: as §1

[14] = target: Neu5Ac(a2-3)Gal(b1-4)GlcNAc(b1-3)Gal(b1-4)GlcNAc(b1-3)Gal(b1-4)GlcNAc
Procedure, shortened: as §1

[15] = target: Neu5Ac(a2-3)[GalNAc(b1-4)]Gal(b1-4)GlcNAc(b1-3)GalNAc
Procedure, shortened: as §1

[16] = target: Neu5Ac(a2-6)Gal(b1-4)GlcNAc(b1-2)Man
Procedure, shortened: as §1

[17] = target: Neu5Ac(a2-6)Gal(b1-4)GlcNAc(b1-3)Gal(b1-3)GlcNAc
Procedure, shortened: as §1

[18] = target: Neu5Ac(a2-8)Neu5Ac(a2-3)[Gal(b1-3)GalNAc(b1-4)]Gal(b1-4)Glc
Procedure, shortened: as §1

[19] = target: Neu5Ac(a2-8)Neu5Ac(a2-3)[GalNAc(b1-4)]Gal(b1-4)Glc
Procedure, shortened: as §1

[20] = target: Neu5Ac(a2-8)Neu5Ac(a2-8)Neu5Ac(a2-3)[GalNAc(b1-4)]Gal(b1-4)Glc
Procedure, shortened: as §1

[21] = target: Neu5Gc(a2-3)Gal(b1-3)[Fuc(a1-4)]GlcNAc
Procedure, shortened: as §1

Neu5Gc(a2-3)Gal(b1-4)Glc = target: Neu5Gc(a2-3)Gal(b1-4)Glc
Procedure, shortened: as §1

[22] = target: Neu5Gc(a2-6)Gal(b1-4)GlcNAc
Procedure, shortened: as §1

B1: Pbx2 (Cryptococcus neoformans) (protein)
chain: AVSPLPSSTELVFYSQKRRRRRICSTATGSLSTPDPTRMTSDPYKRVGMRFSSVPRLLITFLSLLLLVSAAPPCVRFADYDSINQMFIDGGPGTKVLLCPNRLYRLSGPIIFTAADQEIATYGYPTGSERAVLRVEGRNTATAIQGDCRRCARVSVKNLVVDGNRKKLGRMRDFQLATGLVVLGGNEGQSIQNSWIKNPRGFTAIHIREGDKLQCSGARVEKNEIGPVGEEYDPEKDGDDPEMSPLGRPLADGVSIACRDSFIRDNTFRDNTDAAIVVYCSPGTLIHANHIFAQSLSAMAGILMVDSTPFNGDYTGTVVRSNIIDAVSRTIRVGIGIGPTVWSDDTETILTGGSVIGNGLKGRYMGYGIAAAGLKQWTIKDNWDEAKHEGRKSARCFDEPVNPDPIGLLYNRPTMEDCTVQSGFADHDFQYLVCIDGLYDKTNPPKHDPAPLAHDPSPTNAQEDNTVQQDGGDSKSKSIEQPREASDIEAEPSVEKMFSTGSEMMDDVLEHSHQRMHEVIDHLSRRIDILGAASAGKGSGDSKISEVLDPAMSSHLEKLQRKIEHLEFSLRSQIETAIQLRSAIQGWDQEMALVTDWEYDILLDVRHKLELSSYPHDQPLDPRLMRGQSYLNNEAVLVDDHSHPSLEGENLRAMSDRARLNANEEA
- glycan array binding signal (z-score) [1]: 0.168
- glycan array binding signal (z-score) (GalNAc3S(b1-4)GlcNAc): -0.522
- glycan array binding signal (z-score) (GalNAc4S6S(b1-4)GlcNAc): 6.54
- glycan array binding signal (z-score) [2]: -0.377
- glycan array binding signal (z-score) [3]: -0.436
- glycan array binding signal (z-score) [4]: -0.424
- glycan array binding signal (z-score) [5]: 3.17
- glycan array binding signal (z-score) [6]: 1.33
- glycan array binding signal (z-score) [7]: -0.147
- glycan array binding signal (z-score) [8]: -0.104
- glycan array binding signal (z-score) [9]: -0.065
- glycan array binding signal (z-score) [10]: 0.275
- glycan array binding signal (z-score) [11]: -0.075
- glycan array binding signal (z-score) [12]: 4.34
- glycan array binding signal (z-score) [13]: 0.027
- glycan array binding signal (z-score) [14]: -0.461
- glycan array binding signal (z-score) [15]: -0.206
- glycan array binding signal (z-score) [16]: 0.729
- glycan array binding signal (z-score) [17]: -0.368
- glycan array binding signal (z-score) [18]: 0.256
- glycan array binding signal (z-score) [19]: -0.131
- glycan array binding signal (z-score) [20]: 0.212
- glycan array binding signal (z-score) [21]: -0.266
- glycan array binding signal (z-score) (Neu5Gc(a2-3)Gal(b1-4)Glc): -0.241
- glycan array binding signal (z-score) [22]: -0.317
